# Screening results: PubChem BioAssay, several laboratories
# Anthrax LF inh2 – anthrax lethal factor protease inhibition; P15917; inhibition, % at 10 µM; hit rate 0.12% among 360,000; AID 588501; multiplex microsphere protease cleavage assay, LF
# Target sequence (P15917 whole entry, looked up): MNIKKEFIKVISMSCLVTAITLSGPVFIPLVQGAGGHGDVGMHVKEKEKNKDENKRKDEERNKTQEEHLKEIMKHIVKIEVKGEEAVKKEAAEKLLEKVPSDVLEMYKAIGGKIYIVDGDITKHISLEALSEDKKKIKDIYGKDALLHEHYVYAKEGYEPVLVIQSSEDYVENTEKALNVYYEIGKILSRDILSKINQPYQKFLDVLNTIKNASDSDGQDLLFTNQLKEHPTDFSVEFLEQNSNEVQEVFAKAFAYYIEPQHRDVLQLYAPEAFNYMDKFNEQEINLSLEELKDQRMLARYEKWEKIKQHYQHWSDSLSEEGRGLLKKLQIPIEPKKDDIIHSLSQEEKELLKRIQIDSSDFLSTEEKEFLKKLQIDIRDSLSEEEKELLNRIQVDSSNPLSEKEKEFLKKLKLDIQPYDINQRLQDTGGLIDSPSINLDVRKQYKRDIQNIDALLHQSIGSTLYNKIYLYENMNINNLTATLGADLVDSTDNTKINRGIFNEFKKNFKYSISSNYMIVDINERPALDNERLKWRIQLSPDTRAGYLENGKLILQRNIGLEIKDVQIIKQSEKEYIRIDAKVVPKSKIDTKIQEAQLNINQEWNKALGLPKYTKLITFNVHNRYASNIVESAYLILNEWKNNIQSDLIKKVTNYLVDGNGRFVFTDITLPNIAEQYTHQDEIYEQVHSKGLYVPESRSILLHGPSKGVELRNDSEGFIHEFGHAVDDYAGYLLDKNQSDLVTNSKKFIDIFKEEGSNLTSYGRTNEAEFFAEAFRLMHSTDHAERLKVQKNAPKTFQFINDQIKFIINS
# BoNT A protease – blocks Botulinum neurotoxin A light chain protease | multiplex microsphere protease substrate cleavage, flow cytometry | inhibition, % at 10 µM | hit rate 0.17% among 360,000 | AID 588499
# Bead autofluor – flagged as autofluorescent in microsphere protease counterscreen; compound autofluorescence counterscreen, microsphere flow cytometry; hits give high values; fluorescence intensity (concentration not given with the values); hit rate 3.1% among 360,000; in the data active = fluorescence intensity above about 16000; inconclusive = no clear call, values can overlap the other calls
# BoNT F protease – inhibitors of Botulinum neurotoxin F light chain protease | Multiplex microsphere protease cleavage assay, flow cytometry | inhibition, % at 10 µM | AID 588497 | hit rate 0.22% among 360,000; in the data active = inhibition above about 35%, passing the limit was not always enough; inconclusive = no clear call, values can overlap the other calls
# BJeLR lethal – BJeLR cell viability loss | BJeLR (HRASV12) viability, CellTiter-Glo ATP luminescence, 48 h | hit rate 0.17% among 300,000 | inhibition, % (concentration not given with the values); in the data active = inhibition above about 50%; inconclusive = no clear call, values can overlap the other calls
# 3CLpro inhibitor – SARS-CoV 3CLpro protease inhibition | P0C6X7 | recombinant SARS-CoV 3CLpro, quenched FRET peptide cleavage | inhibition, % at 6 µM | hit rate 0.14% among 290,000 | AID 1706; in the data active = inhibition above about 12%
# Hits are given with their value; n = inactive; u = inconclusive; x = not tested or not shown. The list is not random: actives were taken first. Their share in the collection is about 3.6%. Rule as the data show it, unless noted: active = inhibition above about 30%; inconclusive = no clear call, values can overlap the other calls; inactive = below that.
SMILES,Anthrax LF inh2,BoNT A protease,Bead autofluor,BoNT F protease,BJeLR lethal,3CLpro inhibitor
COCCOC(=O)c1c(C)n(C)c2ccc(OC(=O)c3cccs3)cc12,n,n,16814,n,x,n
COc1ccc(CCNc2ccncn2)cc1,n,n,n,n,n,n
O=C(c1ccc(CS(=O)(=O)Cc2ccc(Cl)cc2)o1)N1CCCC1,n,n,23181,n,n,n
CS(=O)(=O)N(CC(=O)Nc1ccccc1Sc1ccccc1)C1CCCCC1,n,u,22169,n,n,n
O=C(c1ccc(Cn2cc(Br)cn2)cc1)N1CCN(c2ccccc2)CC1,n,n,23168,n,n,n
COc1ccc(CNCC(O)(c2ccc(Cl)cc2)c2ccc(Cl)cc2)cc1OC,n,n,18261,n,x,n
CCOc1c2ccccc2nn1CCO,n,n,n,n,x,x
O=C(NC1CCCC1)C(c1ccccn1)N(C(=O)c1csnn1)C1CCCCC1 (stereo unspecified),n,n,n,n,n,n
CC(C)c1nc(Cl)c(C#N)c2c1COC(C)(C)C2,n,u,n,u,n,n
CN(C)CCOCCSc1ccc(Cl)cc1,n,n,23961,n,n,n
COc1cccc(CNC(=O)c2c[nH]n3c(=O)c(Cl)c(C)nc23)c1,n,n,n,n,n,n
O=C(Cc1ccc(Cl)cc1)NCC(=O)N1CCCCCC1,n,n,n,n,n,n
C=CCn1cc(CN2CCC(C(=O)Nc3cccc(-c4cccc(Cl)c4)c3)CC2)c(C)n1,n,n,n,n,n,n
Cc1ccc(-n2nc(C)c3c2OC(N)=C(C#N)C3c2ccc(F)cc2)cc1 (stereo unspecified),n,n,22457,n,n,n
Cc1cc(C(C)(C)C)c(OC(=O)[C@@H]2OC(c3ccccc3)=C[C@H]2c2ccccc2)c(C(C)(C)C)c1,n,n,n,n,x,x
Cc1c(OCc2nn[nH]n2)ccc2c3c(c(=O)oc12)CCCC3,n,n,22827,n,n,n
COc1cc2c(cc1OC)CN(C(=O)CN1CCN(S(=O)(=O)c3ccccc3)CC1)CC2,n,n,n,n,n,n
Cc1cc(Cl)c(OCCN2C(=O)NC(C)(C)C2=O)c(Br)c1,n,n,20599,n,n,n
COc1ccc(NS(=O)(=O)c2cccc(C(=O)NNC(=O)c3ccccc3OC)c2)cc1,n,n,u,n,n,x
Cc1ccc(C(C)C)c(OCCCN2C(=O)NC(C)(C)C2=O)c1,n,n,n,n,n,n
CCn1c(COc2ccc(=O)n(-c3ccccc3)n2)nnc1SCc1ccccc1,n,n,21225,n,n,n
CCC(Sc1ncccc1C(=O)OC(C)C)C(=O)NCc1ccco1 (stereo unspecified),n,n,n,n,n,n
COc1ccc(NC(=O)C2CCN(C(=O)NCc3ccccc3)CC2)cc1,n,n,16148,n,n,n
CC1(C)OC(=O)N(CCc2ccccc2)C1(C)O (stereo unspecified),n,n,25029,n,n,n
CC(C)OC(=O)c1nn2c(C(F)(F)F)cc(-c3ccco3)nc2c1Cl,n,n,n,n,n,n
SMILES,Anthrax LF inh2,BoNT A protease,Bead autofluor,BoNT F protease,BJeLR lethal,3CLpro inhibitor
Cc1ccc(CNc2ncc(-c3ccc4c(c3)OCO4)n2C)cc1,n,n,22743,n,n,n
CC1CCN(S(=O)(=O)c2ccc(NC(=O)Cc3cccs3)cc2)CC1,n,n,20322,n,n,n
Cc1sc2ncnc(SCC(=O)NC3CC3)c2c1C,n,n,24257,n,n,n
CCN(CC)c1ccc(/C=N/Nc2nc3ccccc3[nH]2)c(O)c1,n,n,n,n,60,n
O=C(Nc1ccc(Nc2ccccc2)cc1)c1cccc(F)c1,n,n,n,n,n,n
COc1ccc(CCNCc2ccccn2)cc1OC,n,n,16567,n,n,n
N#C/C(=C\c1ccc(-c2ccc(F)cc2)o1)C(=O)Nc1nc(-c2cccs2)cs1,n,n,n,n,n,n
COc1ccc(NC(=O)COc2ccc(C(=O)NCc3cccnc3)cc2OC)cc1,n,n,n,n,x,x
Cc1cccc(C(=O)Nc2nsc(N)n2)c1,n,n,n,n,n,x
CCCCN1C(=O)C(C2c3ccccc3C(=O)N2Cc2ccccc2)C(=O)NC1=S (stereo unspecified),n,n,21741,n,n,n
O=C(NC1CC2CCCC(C1)N2C(=S)Nc1ccccc1)C1CC1 (stereo unspecified),n,n,n,n,n,n
COc1ccc(/C=N/Nc2nc3ccccc3[nH]2)cc1OC,n,n,n,n,n,n
CN1/C(=C/C(=S)NC(=O)C2(C)CC2(Cl)Cl)C(C)(C)c2ccccc21 (stereo unspecified),n,n,n,n,n,n
COc1cc2c(c(OC)c1OC)-c1ccc(N(C)CC(OC)OC)c(=O)cc1[C@@H](NC(C)=O)CC2,n,n,n,n,n,n
COc1cc(-c2noc(C3CCCN(C(=O)c4c(F)cccc4F)C3)n2)cc(OC)c1OC (stereo unspecified),n,n,n,u,n,n
CCCCCC1CC(/C(C)=N/NC(N)=O)OC1=O (stereo unspecified),n,n,n,n,n,n
N#Cc1nc(Cc2cccc3ccccc23)oc1NCC1CCCO1 (stereo unspecified),n,n,21943,n,n,n
COCCCNCCOCCSc1ccc(Cl)cc1,n,n,n,n,n,n
COc1ccc(S(=O)(=O)NCc2ccccc2)cc1,n,n,21265,n,n,n
O=C(O)CC1S/C(=N/N=C/c2ccc(-c3ccccc3[N+](=O)[O-])o2)NC1=O (stereo unspecified),n,n,23815,n,n,n
CC(=O)Oc1ccc(/C=c2\sc3ncnn3c2=O)cc1,n,n,22478,n,n,n
CCn1nnc(C(=O)O)c1C(=O)O,n,u,16922,n,n,n
NC(=O)CSc1oc(-c2ccco2)nc1S(=O)(=O)c1ccc(Br)cc1,n,n,n,n,n,n
Cc1noc(C)c1C(=O)N1CCN(Cc2ccccc2)CC1,n,n,n,n,n,n
CCN1CCN(c2nc3ccccc3s2)CC1,n,u,20785,n,n,n
SMILES,Anthrax LF inh2,BoNT A protease,Bead autofluor,BoNT F protease,BJeLR lethal,3CLpro inhibitor
CCc1cccc(N(C(=O)c2csnn2)C(C(=O)NC2CCCCC2)c2cccnc2)c1 (stereo unspecified),n,n,n,n,n,n
Cc1n[nH]c(C)c1S(=O)(=O)N1CCC(C(=O)N2CCn3c2nc2ccccc23)CC1,n,n,n,n,n,n
COc1ccc(CN(CC(=O)NCCc2ccccc2)C(=O)CCC(=O)Nc2cc(C)ccn2)cc1,n,n,n,n,n,n
COC(=O)c1cc(OC)c(OC)cc1NC(=O)CN1CCCCC1,n,n,22761,n,n,n
N#CCSc1ccccc1NC(=O)COC(=O)C1CCN(C(=O)c2ccc(Cl)cc2)CC1,n,n,n,n,x,x
COc1ccccc1NC(=O)CN(C)S(=O)(=O)c1cccc2cccnc12,n,n,n,n,n,n
O=C(O)CCCCCN1C(=O)/C(=C\c2ccc(-c3ccc(Cl)cc3)o2)SC1=S,n,43,n,n,n,n
CCn1c(C)nc2cc(C(=O)NNC(=O)c3ccc(C)cc3)ccc21,n,n,n,n,x,x
CCOC(=O)C1CCN(Cc2cnc(Oc3ccc(C(C)(C)C)cc3)s2)CC1,n,n,21136,n,n,n
